Results as given in PubChem BioAssay (NCI).
This is part of a sample that, as a whole, favours compounds with a hit. Of some 83,000 tested, about 20% had one in any assay.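 Single-concentration screen, 48 h exposure, 96-well plates. Endpoint: percent growth. Below 10 = active.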 A number with no mark means an inactive call. The source made the active and inactive calls.

system: MDA-MB-468 breast; assay: NCI-60 one-dose screen, 48 h (100 = growth as untreated, 0 = no growth, -100 = all killed); conditions: 10 µM unless noted

Structure (SMILES) | growth
O=C1N(c2ccccc2)C(=S)N[C@]12[C@H](c1ccccc1)C1CCCN1[C@]21C(=O)NC2C=CC(Cl)=C[C@H]21 (stereo not given in full) | 99.7%
Oc1c(I)cc(I)cc1CNCCCN(Cc1ccccn1)Cc1ccccn1 | -55.7% (active)
CC(Oc1ccc(C(=O)NS(=O)(=O)C(C)(C)C)cc1C(F)(F)F)c1ccc(Oc2ccccc2)cn1 (stereo not given) | 71.8%
COC(=O)[C@@H]1[C@H](O)[C@H](C)[C@H](O)[C@H](C)/C=C\C=C(C)C(=O)Nc2c(C)c(OC(C)=O)c3c(c2O)C(=O)C(C)=C2OCOC(=C23)C(C)=C[C@@](C)(O)[C@H](O)[C@@H](C)[C@H]1OC(C)=O | 110%
O=c1oc2ccc(I)cc2c(=O)n1-c1ccc(Cl)cc1F | 0.339% (active)
N#Cc1c(N)nc2c(nnn2-c2cccc(Br)c2)c1N | 92.9%
COc1ccc(/C(C)=C(\c2ccc(Cl)cc2)c2ccc(OCCN)cc2)cc1 | 67.2%
C=C1c2c(C)nn(-c3ccc(O)cc3)c2N(C)C23C[C@@H]1C1(C)c4c(C)nn(-c5ccc(O)cc5)c4N(C)C(C)(C[C@H]12)C3 (stereo not given in full) | -5.71% (active)
COc1ncc(-c2ccc3ncnc(Nc4cccc(Cl)c4)c3c2)cc1NS(C)(=O)=O | -43.3% (active)
O=S(=O)(O)c1ccc2c(c1)Sc1cc(S(=O)(=O)O)ccc1O2 | 107%
N#C/C(=C\c1ccc(-c2ccc(Cl)c(Cl)c2)o1)C(=O)Nc1ncc(Cc2ccc(Cl)cc2)s1 | 22.1%
COc1ccc([N+](=O)[O-])c(/C=C/C(=O)c2ccccn2)c1 | 74.4%
Cc1cc(=O)[nH]c2c(C#N)cnn12 | 106%
O=C(COc1ccc(/C=C2\SC(=O)NC2=O)cc1)Nc1ccc(C(=O)/C=C/c2cc3ccccc3nc2Cl)cc1 | 20.6%
CCN(CC)CCCC(C)Nc1cc(-c2ccc(C(F)(F)F)cc2)c(C#N)c2nc3ccccc3n12 (stereo not given) | -23.6% (active)
O=C(CN1CCN(c2cc3c(cc2F)c(=O)c(C(=O)O)cn3C2CC2)CC1)N/N=C/c1ccco1 | 104%
CCc1cc2c(c3ccc(C(=O)CBr)cc13)CCCC2 | 111%
COc1ccc(CNc2c3ccccc3nc3ccccc23)c(OC)c1 | 4.83% (active)
C[C@]12CCc3c(ccc4cc(O)ccc34)[C@@H]1CC[C@H]2O | 81.3%
C[C@]12CC[C@H]3[C@@H](CC=C4C[C@@H](O)CC[C@@]43C)[C@@H]1CC[C@@H]2C(=O)C/C=N/O | 90.2%

Structure (SMILES) | growth
CNC(=O)c1cc(Oc2ccc3nc(NC(C)=O)sc3c2)ccn1 | 100%
CC(=O)C1=C(C)NC(NNC(N)=S)=NC1c1ccccc1 (stereo not given) | 100%
Cc1ccc2c(c1)CC(O)CC1C(=O)N(CCO)CC(=O)N21 (stereo not given) | 96%
COc1ccc(Cc2nc(C#N)c(N3CCN(c4ccc(F)cc4)CC3)o2)cc1 | 78%
CCCCCCCCCCCCCCCCC(Br)C(=O)O (stereo not given) | 96%
CCCNNC(=O)/C=C/c1ccc(CNCCc2c(C)[nH]c3ccccc23)cc1 | 32.8% [2.5 µM]
COc1ccc(-c2cc(-c3cc(OC)c(OC)c(OC)c3)c(C#N)c(=O)n2CCCCC(=O)NO)cc1 | 72.3%
Cc1cc(C(=O)Nc2ccc3cc(CN4CCOCC4)ccc3n2)c(C)n1-c1ccccc1 | 26.7%
CC(c1ccccc1)N1C(=O)C(C2SC(=S)N(C(C)c3ccccc3)C2=O)SC1=S (stereo not given) | 44.2%
CC12CCC(O)CC1=CCC1C2CCC2(C)C3=NN=CC3CC12 (stereo not given) | 92.1%
CC(=O)CC/C=C(\C)[C@H](O)[C@H](C)C(=O)O[C@H]1C[C@H](C)C=C2C=C[C@@]3(C)O[C@@H](O)CC(=O)[C@]3(C)[C@H]21 | -65.4% (active)
CC(C)C1=NOC(=O)C1=Cc1cn(-c2ccccc2)nc1-c1ccc(Br)cc1 | 92.2%
Cc1ccc(-c2nnc(SCc3ccc(O)c4ncccc34)n2-c2ccccc2)cc1 | 9.08% (active)
COc1cc2c(cc1OC)C(Sc1ccc(C)cc1)c1c(nc(N)c(C#N)c1N)O2 (stereo not given) | -46.7% (active)
CCCCC(=O)OC1CCCCC1C (stereo not given) | 86.6%
COc1cc2c3c(cccc3c1)C(=O)N(CCN1CCCC1)C2=O | -3.53% (active)
COc1cc(C(=O)Nc2cc(O)c(C/C=C(\C)CCC=C(C)C)c(O)c2)cc2c1O[C@]1(C)CC[C@@H](O)C(C)(C)[C@H]1C2 | 3.89% (active)
N#C/C(=C\c1c(-c2ccccc2)[nH]c2ccccc12)S(=O)(=O)c1ccccc1 | 20.5%
Oc1ccc(Cl)cc1Cc1cc(Cl)cc(Cl)c1O | 18.4%
COc1ccc(Cn2c(Br)c3c(c2-c2cc(OC)c(OC)c(OC)c2)CCc2sc(N)nc2-3)cc1 | 16.3%
